From publication PMC5540273 (PLoS ONE, 2017)

Tested on: T1, MST2
T1 construct: gene STK3
Settings: concentration: 1 μM,replicates: in singlicate; n = 1
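Also: KINOMEscan kinase panel screen.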

| SMILES | %Inh |
| --- | --- |
| CCCC(=O)Nc1n[nH]c2ncccc12 [SB-601436] | 0% |
| CC(C)S(=O)(=O)N1CCN(Cc2ccc3c(c2)nc(NC(=O)c2ccsc2)n3C[C@H](O)c2ccccc2)CC1 [GW635815] | 0% |
| Cn1ccc2ncnc(Oc3ccc(NC(=O)Nc4cncc(C(F)(F)F)c4)c(Cl)c3)c21 | 0% |
| CN(c1ccc2c(c1)nc(NCc1ccc(F)cc1)n2C)c1ccnc(Nc2ccc(CS(C)(=O)=O)cc2)n1.Cl [GW813244] | 0% |
| C[C@@H](Oc1cc(-n2cnc3ccc(-c4ccncc4)cc32)sc1C(N)=O)c1ccccc1Cl [GSK483724] | 21% |
| C[C@@H]1CNc2c(sc3ccc4nc(-c5ccncc5)ccc4c23)C(=O)N1 | 6% |
| COc1cc(Nc2nccc(N3CCC(NC(=O)c4cccc(C#N)c4)C3)n2)cc(OC)c1OC (centres unmarked) [GSK1379751] | 0% |
| Cn1ccc2ncnc(Oc3ccc(NC(=O)Nc4ccnc(C(F)(F)F)c4)c(Cl)c3)c21 | 0% |
| Cn1cc(-c2cccc3c(N)c(C(N)=O)nnc23)cn1 | 2% |
| CC(=O)Nc1nc2cnc(Nc3cc(NC(=O)c4cccc(CC(C)(C)C#N)c4)ccc3C)nc2s1 | 0% |
| COc1cccc(CNC(=O)NC2CCN(c3ccnc(Nc4cc(OC)c(OC)c(OC)c4)n3)C2)c1 (centres unmarked) [GSK1379765] | 27% |
| O=C(Nc1cccc(C(F)(F)F)c1)c1cccc(Oc2ccc3nccn3n2)c1 | 0% |
| OCCn1cc(-c2cnc3nnn(Cc4ccc5ncccc5c4)c3n2)cn1 | 0% |
| Cc1cccc(-c2nc(Nc3ccncc3)c3sccc3n2)n1 [GW869641] | 17% |
| CS(=O)(=O)Nc1ccc(-c2ccnc3[nH]ccc23)cc1 [GSK993273] | 5% |
| Cn1ccc2ncnc(Oc3ccc(NC(=O)Nc4cccc(C(F)(F)F)c4)c(Cl)c3)c21 | 24% |
| O=C(Nc1n[nH]c2cc(-c3ccco3)ccc12)C1CC1 [SB-737447] | 15% |
| Cc1ccc(C(=O)Nc2ccc(Oc3ccc4nc(NC(=O)C5CC5)cn4c3)c(F)c2)c(=O)n1-c1ccccc1 | 100% |
| Cc1n[nH]c2cc(Nc3ccnc(Nc4cccc(CN5CCOCC5)c4)n3)ccc12 [GW682569] | 26% |

| SMILES | %Inh |
| --- | --- |
| Cn1ccc2ncnc(Oc3ccc(NC(=O)Nc4cnn(C(C)(C)C)c4)c(Cl)c3)c21 | 0% |
| Cn1ccc2ncnc(Oc3ccc(NC(=O)Nc4cccc(C(F)(F)F)c4)c(F)c3)c21 | 0% |
| Cl.Cl.NC[C@H](CC1CCCCC1)NC(=O)c1ccc(-c2ccnc3[nH]ccc23)s1 [GSK1581428] | 0% |
| COc1cccc(C2=C(Nc3cccc(Cl)c3)C(=O)NC2=O)c1 [SB-341556] | 22% |
| C[C@@H](Oc1cc(-n2cnc3cc(-c4cnn(C)c4)ccc32)sc1C(N)=O)c1ccccc1Cl [GSK580432] | 70% |
| Cc1ccc2c(-c3ccnc(Nc4ccc(C(F)(F)F)cc4)n3)cnn2n1 [GW819776] | 39% |
| CCn1c(-c2nonc2N)nc2cncc(Br)c21 [SB-738004] | 6% |
| CCN1CCN(CCCC(=O)Nc2n[nH]c3nc(-c4ccc(O)cc4)c(Br)cc23)CC1 [SB-731579] | 57% |
| CN1CCN(CCCNc2nccc(-c3c(-c4ccc(F)cc4)nn4cc(C(N)=O)ccc34)n2)CC1 [GW622475] | 15% |
| COC(=O)c1cccc(NC(=O)NC2CCN(c3ccnc(NCc4ccc(F)cc4)n3)CC2)c1 [GSK1379860] | 0% |
| CC(=O)c1c(-c2ccncc2)[nH]c(-c2ccncc2)c1C [GW493036] | 8% |
| CN1CCN(CCNc2nc3cc(Oc4ccc(NC(=O)Nc5cc(C(F)(F)F)ccc5F)cc4)ccc3[nH]2)CC1.Cl.Cl [GW768504] | 0% |
| COc1cc2ncn(-c3cc(OCC4CCCCC4)c(C(N)=O)s3)c2cc1OC [GSK204559] | 0% |
| O=C(NCC1CC1)c1ccc(-c2cc(C(=O)NC3CC3)ccc2F)cc1 [GW810445] | 0% |
| CS(=O)c1ccc(-c2coc3ccc(-c4n[nH]c(=O)o4)cc23)cc1 (centres unmarked) | 0% |
| Cc1ccn2nc(-c3ccc(F)cc3)c(-c3ccncc3)c2c1.Cl [GW457859] | 0% |
| Cc1ccc(CC(=O)N2CCc3cc(-c4cn(C)c5ncnc(N)c45)ccc32)cc1 [GSK2634758] | 58% |
| CCOC(=O)N1CCC(n2cnc(-c3ccc(F)cc3)c2-c2ccnc(N)n2)CC1 [SB-219952] | 0% |

Tested on: T2, MST3
T2 construct: gene STK24
Settings: concentration: 1 μM,replicates: in singlicate; n = 1

| SMILES | %Inh |
| --- | --- |
| CCCC(=O)Nc1n[nH]c2ncccc12 [SB-601436] | 0% |
| CC(C)S(=O)(=O)N1CCN(Cc2ccc3c(c2)nc(NC(=O)c2ccsc2)n3C[C@H](O)c2ccccc2)CC1 [GW635815] | 1% |
| Cn1ccc2ncnc(Oc3ccc(NC(=O)Nc4cncc(C(F)(F)F)c4)c(Cl)c3)c21 | 0% |
| CN(c1ccc2c(c1)nc(NCc1ccc(F)cc1)n2C)c1ccnc(Nc2ccc(CS(C)(=O)=O)cc2)n1.Cl [GW813244] | 1% |
| C[C@@H](Oc1cc(-n2cnc3ccc(-c4ccncc4)cc32)sc1C(N)=O)c1ccccc1Cl [GSK483724] | 0% |
| C[C@@H]1CNc2c(sc3ccc4nc(-c5ccncc5)ccc4c23)C(=O)N1 | 10% |
| COc1cc(Nc2nccc(N3CCC(NC(=O)c4cccc(C#N)c4)C3)n2)cc(OC)c1OC (centres unmarked) [GSK1379751] | 0% |
| Cn1ccc2ncnc(Oc3ccc(NC(=O)Nc4ccnc(C(F)(F)F)c4)c(Cl)c3)c21 | 9% |
| Cn1cc(-c2cccc3c(N)c(C(N)=O)nnc23)cn1 | 51% |
| CC(=O)Nc1nc2cnc(Nc3cc(NC(=O)c4cccc(CC(C)(C)C#N)c4)ccc3C)nc2s1 | 0% |
| COc1cccc(CNC(=O)NC2CCN(c3ccnc(Nc4cc(OC)c(OC)c(OC)c4)n3)C2)c1 (centres unmarked) [GSK1379765] | 0% |
| O=C(Nc1cccc(C(F)(F)F)c1)c1cccc(Oc2ccc3nccn3n2)c1 | 0% |
| OCCn1cc(-c2cnc3nnn(Cc4ccc5ncccc5c4)c3n2)cn1 | 0% |
| Cc1cccc(-c2nc(Nc3ccncc3)c3sccc3n2)n1 [GW869641] | 5% |
| CS(=O)(=O)Nc1ccc(-c2ccnc3[nH]ccc23)cc1 [GSK993273] | 20% |
| Cn1ccc2ncnc(Oc3ccc(NC(=O)Nc4cccc(C(F)(F)F)c4)c(Cl)c3)c21 | 18% |
| O=C(Nc1n[nH]c2cc(-c3ccco3)ccc12)C1CC1 [SB-737447] | 17% |
| Cc1ccc(C(=O)Nc2ccc(Oc3ccc4nc(NC(=O)C5CC5)cn4c3)c(F)c2)c(=O)n1-c1ccccc1 | 5% |
| Cc1n[nH]c2cc(Nc3ccnc(Nc4cccc(CN5CCOCC5)c4)n3)ccc12 [GW682569] | 14% |

| SMILES | %Inh |
| --- | --- |
| Cn1ccc2ncnc(Oc3ccc(NC(=O)Nc4cnn(C(C)(C)C)c4)c(Cl)c3)c21 | 4% |
| Cn1ccc2ncnc(Oc3ccc(NC(=O)Nc4cccc(C(F)(F)F)c4)c(F)c3)c21 | 0% |
| Cl.Cl.NC[C@H](CC1CCCCC1)NC(=O)c1ccc(-c2ccnc3[nH]ccc23)s1 [GSK1581428] | 9% |
| COc1cccc(C2=C(Nc3cccc(Cl)c3)C(=O)NC2=O)c1 [SB-341556] | 0% |
| C[C@@H](Oc1cc(-n2cnc3cc(-c4cnn(C)c4)ccc32)sc1C(N)=O)c1ccccc1Cl [GSK580432] | 0% |
| Cc1ccc2c(-c3ccnc(Nc4ccc(C(F)(F)F)cc4)n3)cnn2n1 [GW819776] | 0% |
| CCn1c(-c2nonc2N)nc2cncc(Br)c21 [SB-738004] | 19% |
| CCN1CCN(CCCC(=O)Nc2n[nH]c3nc(-c4ccc(O)cc4)c(Br)cc23)CC1 [SB-731579] | 0% |
| CN1CCN(CCCNc2nccc(-c3c(-c4ccc(F)cc4)nn4cc(C(N)=O)ccc34)n2)CC1 [GW622475] | 33% |
| COC(=O)c1cccc(NC(=O)NC2CCN(c3ccnc(NCc4ccc(F)cc4)n3)CC2)c1 [GSK1379860] | 0% |
| CC(=O)c1c(-c2ccncc2)[nH]c(-c2ccncc2)c1C [GW493036] | 0% |
| CN1CCN(CCNc2nc3cc(Oc4ccc(NC(=O)Nc5cc(C(F)(F)F)ccc5F)cc4)ccc3[nH]2)CC1.Cl.Cl [GW768504] | 0% |
| COc1cc2ncn(-c3cc(OCC4CCCCC4)c(C(N)=O)s3)c2cc1OC [GSK204559] | 0% |
| O=C(NCC1CC1)c1ccc(-c2cc(C(=O)NC3CC3)ccc2F)cc1 [GW810445] | 0% |
| CS(=O)c1ccc(-c2coc3ccc(-c4n[nH]c(=O)o4)cc23)cc1 (centres unmarked) | 24% |
| Cc1ccn2nc(-c3ccc(F)cc3)c(-c3ccncc3)c2c1.Cl [GW457859] | 14% |
| Cc1ccc(CC(=O)N2CCc3cc(-c4cn(C)c5ncnc(N)c45)ccc32)cc1 [GSK2634758] | 56% |
| CCOC(=O)N1CCC(n2cnc(-c3ccc(F)cc3)c2-c2ccnc(N)n2)CC1 [SB-219952] | 44% |
